CCHF vOTU inh-1 = CCHFV vOTU protease inhibitors, primary screen, biochemical, Pep-AMC substrate, fluorescence | inhibition, % at 11.5 µM | 0.55% of 370,000 active | AID 651958, 2012
Anthrax LF inh2 = Bacillus anthracis LF protease inhibitors, primary screen, biochemical, multiplex microsphere, MLPCN library; multiplex microsphere protease cleavage assay; 0.12% of 360,000 active; inhibition, % at 10 µM; AID 588501, 2011; Lethal factor (Bacillus anthracis), P15917; in the data active means inhibition above about 30%; inconclusive means no clear call, values can overlap the other calls
BoNT F protease = BoNT/F light chain protease inhibitors, primary screen, biochemical, flow cytometry, MLPCN library | AID 588497, 2011 | 0.22% of 360,000 active | inhibition, % at 10 µM | Multiplex microsphere protease cleavage assay; in the data active means inhibition above about 35%, passing the limit was not always enough; inconclusive means no clear call, values can overlap the other calls
Bead autofluor = flagged as autofluorescent in microsphere protease counterscreen. compound autofluorescence counterscreen, microsphere flow cytometry; stronger effect = higher value. fluorescence intensity (no concentration beside the values). 3.1% of 360,000 active; in the data active means fluorescence intensity above about 16000; inconclusive means no clear call, values can overlap the other calls
BoNT A protease = BoNT/A light chain protease inhibitors, primary screen, biochemical, flow cytometry, MLPCN library; AID 588499, 2011; inhibition, % at 10 µM; 0.17% of 360,000 active; multiplex microsphere protease substrate cleavage; in the data active means inhibition above about 30%; inconclusive means no clear call, values can overlap the other calls
3CLpro inhibitor = SARS-CoV 3CLpro protease inhibitors, primary screen, biochemical, quenched FRET; Replicase polyprotein 1ab (Severe acute respiratory syndrome coronavirus), P0C6X7; 0.14% of 290,000 active; inhibition, % at 6 µM; AID 1706, 2009; recombinant SARS-CoV 3CLpro, quenched FRET peptide cleavage; in the data active means inhibition above about 12%
CCHF vOTU inh-2 = CCHFV vOTU protease inhibitors, confirmation, biochemical, Pep-AMC substrate, fluorescence; 17% of 1,900 active; inhibition, % at 11.5 µM; Recombinant CCHFV vOTU; shares compounds with CCHF vOTU inh-1; AID 686976, 2013
Numbers stand for hits; . = inactive; ? = inconclusive; / = no result shown. The list is not random: actives were taken first. Their share in the collection is about 3.9%. Unless noted, no stated cut-off is given here; in the data, active means inhibition above about 30%; inactive means the rest.

SMILES | CCHF vOTU inh-1 | Anthrax LF inh2 | BoNT F protease | Bead autofluor | BoNT A protease | 3CLpro inhibitor | CCHF vOTU inh-2
Cc1ccc(S(=O)(=O)N2[C@@H](c3ccc(Cl)cc3)C(C(=O)O)=CC[C@H]2c2ccc(Cl)c(Cl)c2)cc1 | 33 | . | . | . | . | / | .
O=C1CC(C(=O)Nc2ccc(F)cc2)S/C(=N\N=C\c2ccco2)N1 (stereo not drawn) | 35 | . | . | . | . | . | .
COc1cc(/C=N/NC(=O)C(Cc2c[nH]c3ccccc23)NC(=O)OCc2ccccc2)cc([N+](=O)[O-])c1O (stereo not drawn) | 35 | . | . | . | . | . | .
CCNC(=S)NNC(=O)CSc1nc2ccccc2c(=O)n1-c1ccc(Cl)cc1 | . | / | / | / | / | / | /
COc1cc(/C=C2/NC(=O)N(Cc3ccccc3F)C2=O)cc(OC)c1O | 40 | . | . | . | . | . | .
CN=c1sc2c(n1C)C(=O)c1ccccc1C2=O | 80 | . | . | . | . | / | 79
CCCCCCCCN1C(=O)[C@@H](CC(=O)N2CCN(C(=O)C3CC3)CC2)C[C@@]2(C(=O)OC)C1=C[C@H](C1CCCC1)O[C@@H]2C | 33 | / | / | / | / | / | .
Cc1c(NC(=S)N2CCN(c3cccc(Cl)c3)CC2)c(=O)n(-c2ccccc2)n1C | . | . | . | . | . | . | /
CCCCCCn1c(=O)n2n(c1=O)[C@@H]1CN(S(=O)(=O)c3ccc(C)cc3)C[C@]1(O)[C@@H](OC(=O)Nc1cccs1)C2 | 34 | . | . | . | . | / | .
COCCCn1c(N)c(C(=O)Nc2sc3c(c2C(=O)OC)CCCC3)c2nc3ccccc3nc21 | 35 | . | . | . | . | . | .
Cc1ccc(C(=O)N/C(=C/c2cn(-c3ccccc3)nc2-c2ccccc2)C(=O)O)cc1 | 39.1 | . | . | ? | . | . | .
O=C(Nc1ncc2c(n1)-c1ccccc1OC2)c1ccc(F)cc1 | . | . | . | . | . | . | /
CCOc1cc(/C=N/N=C2/NC(=O)C(CC(=O)O)S2)ccc1OCc1ccc(Cl)cc1Cl (stereo not drawn) | / | . | . | . | . | . | /
Cc1onc(-c2ccccc2)c1C(=O)OCC(=O)c1ccc(F)cc1 | . | . | . | . | . | / | /
COCCn1c(SCC(=O)N2CCC(C)CC2)nc2ccccc2c1=O | . | . | . | . | . | . | /
Cc1[nH][nH]c(=O)c1C(c1c(C)[nH][nH]c1=O)c1cn(C)c2ccccc12 | 44 | . | . | . | . | . | .
COC(=O)C1=C(C)N(Cc2ccc(C(F)(F)F)cc2)C(=NCc2ccc(OC)cc2)NC1c1ccccc1C(F)(F)F (stereo not drawn) | 34.9 | / | / | / | / | / | .
c1ccc(Nc2nc(N3CCCCC3)nc(N3CCCCC3)n2)cc1 | . | . | . | . | . | . | /
COc1ccc(S(=O)(=O)Nc2c(C)n(C)n(-c3ccccc3)c2=O)cc1Br | . | . | . | . | . | . | /
Cc1cc(C)c(S(=O)(=O)NCC(c2ccco2)N2CCc3ccccc3C2)c(C)c1 (stereo not drawn) | 29.7 | . | . | . | . | / | .
CC1CN(S(=O)(=O)Cc2ccccc2)CC(C)O1 (stereo not drawn) | . | . | . | . | . | . | /
Cc1ccc(-n2c(-c3cnccn3)n[nH]c2=S)cc1 | 30 | . | . | . | . | . | .
CCCCNC(=O)COC(=O)c1ccc(F)cc1Cl | . | . | . | . | . | . | /
CCCCN(CC)Cc1ccc(CNC(=O)Nc2ccc(Cl)cc2)o1 | . | . | . | . | . | . | /
CCc1nc2c(OCCC3CCCCC3)cccn2c1N(C)C(=O)COc1ccccc1 | 36.3 | . | . | . | . | / | .
SMILES | CCHF vOTU inh-1 | Anthrax LF inh2 | BoNT F protease | Bead autofluor | BoNT A protease | 3CLpro inhibitor | CCHF vOTU inh-2
Cc1cc(C)cc(OC(C)CCN2CCC(C(O)(c3ccccc3)c3ccccc3)CC2)c1 (stereo not drawn) | . | / | / | / | / | / | /
O=C(OCCN1CCCCC1)c1cccc(Cl)c1 | . | . | ? | . | . | . | /
CCCc1nc2c(=O)n(C)c(=O)nc-2n(C)n1 | 113 | . | . | . | . | . | 94
C[C@@H]1[C@H](O)[C@@H](C)/C=C/C=C/C=C/C=C/C=C/C=C/C=C/[C@H](OC2O[C@H](C)[C@@H](O)[C@H](N)[C@@H]2O)C[C@@H]2O[C@](O)(C[C@@H](O)C[C@@H](O)[C@H](O)CC[C@@H](O)C[C@@H](O)CC(=O)O[C@H]1C)C[C@H](O)[C@H]2C(=O)O (stereo partly drawn) | . | / | / | / | / | / | /
CCOC(=O)/C(C#N)=C1/C=CN(Cc2ccccc2)C=N1 | 30 | . | . | . | . | . | .
COc1c2c(c(OC)c3c1c(=O)c1ccccc1n3C)OCO2 | 54 | . | . | . | . | / | .
Cc1cccc(C)c1NC(=O)C(c1ccc(-c2ccccc2)cc1)n1c(=O)c(-c2ccco2)nc2ccccc21 (stereo not drawn) | 33 | / | / | / | / | / | .
O=C(Cc1c(Cl)cccc1Cl)NCCc1ccc(Cl)cc1 | . | . | . | . | . | . | /
O=[N+]([O-])c1cc(F)c(N2CCCCC2)cc1N1CCOCC1 | . | . | . | . | . | . | /
O=C(c1cccs1)N1C[C@@H](O)[C@H](n2cc(C3CC3)nn2)C[C@@H]1c1ccccc1 | . | . | . | . | . | / | /
CCCCc1c(-c2ccccc2OC)ncn1CCc1ccccc1Cl | 31 | . | . | . | . | / | .
CCOC(=O)N1CCN(C(=O)C[C@H]2C[C@@]3(C(=O)OC)C(=C[C@H](C4CCCC4)O[C@@H]3C)N(CCC3=CCCCC3)C2=O)CC1 | . | / | / | / | / | / | /
COc1cccc(C(c2c(C)[nH]n(-c3ccccc3)c2=O)c2c(C)[nH]n(-c3ccccc3)c2=O)c1OC | 56 | . | . | . | . | . | .
COC(=O)[C@]12C[C@H](CC(=O)NCC3CCCCC3)C(=O)N(CCc3ccc(OC)c(OC)c3)C1=C[C@H](C(C)(C)C)O[C@@H]2C | 31 | / | / | / | / | / | .
CC(=O)c1cccc(NC(=O)/C(=C/c2ccco2)NC(=O)c2ccco2)c1 | 37 | . | . | . | . | . | .
O=S(=O)(c1ccccc1)N1CCC2(CC1)OCCN2S(=O)(=O)c1cccs1 | . | . | . | ? | . | / | /
Cc1ccc2c(c1)N(CC(=O)NC1CCCCC1)C(=O)c1cccnc1O2 | . | . | . | . | . | . | /
O=C(Cn1cc(COC(=O)c2c3ccccc3cc3ccccc23)nn1)c1ccc(O)cc1 | 34 | / | / | / | / | / | .
O=c1c2cccnc2nc2n1CCCCC2 | . | . | . | . | . | . | /
CC(C)C1Oc2ccccc2N(CC(=O)NC2CCCCC2)C1=O (stereo not drawn) | . | . | . | . | . | . | /
